According to PubChem BioAssay (EPA / NIEHS):
“And” between values parts separate entries of the source, which are not always exact repeats. Equal entries are not always repeated. Some compounds were tested as several samples or in several runs, with calls that do not always agree. The source made the active and inactive calls. The calls were made as follows: active = hit-call score of the fitted dose curve at least 0.9, where 1 is the maximum; inactive = score below 0.9.

What was measured:
Settings in all cases: mRNA level, 48 h; actives raise or lower the signal
[1] = read-out: ABC Transporter (ABCB1), ABCB1 (gene 5243); assay: LTEA_HepaRG_ABCB1: Life Technologies and Expression Analysis (LTEA) Assay for ABC Transporter (ABCB1) using HepaRG (AID 2283460)
Outline: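 HepaRG, 48 h exposure, 8-pt half-log series from 100 uM, 0.5% DMSO vehicle, duplicates. Readout: ABCB1 transcript by Fluidigm TaqMan qRT-PCR, housekeeping-normalized; bidirectional curve fit vs DMSO baseline.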

[2] = read-out: growth arrest and DNA damage 45 (GADD45B), GADD45B (gene 4616); assay: LTEA_HepaRG_GADD45B: Life Technologies and Expression Analysis (LTEA) Assay for growth arrest and DNA damage 45 (GADD45B) using HepaRG (AID 2283461)
Outline: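 Human HepaRG monolayers receive chemicals for 48 h at eight half-log concentrations, highest 100 uM, in 0.5% DMSO. Expression is measured by TaqMan qRT-PCR and normalized to ACTB, GAPDH and POLR2A.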

[3] = read-out: ABC Transporter (ABCB11), ABCB11 (gene 8647); assay: LTEA_HepaRG_ABCB11: Life Technologies and Expression Analysis (LTEA) Assay for ABC Transporter (ABCB11) using HepaRG (AID 2283463)
Outline: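 HepaRG, 48 h exposure, 8-pt half-log CRC top 100 uM, 0.5% DMSO vehicle, duplicates. Readout: TaqMan qRT-PCR of ABCB11 mRNA, housekeeping-normalized (ACTB/GAPDH/POLR2A). Bidirectional fit vs DMSO baseline.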

[4] = read-out: Broad substrate specificity ATP-binding cassette transporter ABCG2 (Homo sapiens) (UniProt Q9UNQ0); assay: LTEA_HepaRG_ABCG2: Life Technologies and Expression Analysis (LTEA) Assay for ABC Transporter (ABCG2) using HepaRG (AID 2283465)
Outline: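 HepaRG, 48 h exposure, 8-pt half-log series from 100 uM, 0.5% DMSO vehicle, duplicates. Readout: ABCG2 transcript by qRT-PCR (Fluidigm array), housekeeping-normalized; bidirectional curve fit relative to DMSO baseline.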

[5] = read-out: ATP-citrate lyase (ACLY), ACLY (gene 47); assay: LTEA_HepaRG_ACLY: Life Technologies and Expression Analysis (LTEA) Assay for ATP-citrate lyase (ACLY) using HepaRG (AID 2283466)
Outline: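 qRT-PCR readout of ACLY transcript after 48 h chemical treatment of HepaRG cells; expression normalized to three housekeeping genes. Eight-point half-log series, highest 100 uM, 0.5% DMSO vehicle. Gain or loss fitted against DMSO baseline.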

[6] = read-out: Peroxisomal acyl-coenzyme A oxidase 1 (ACOX1) gene, ACOX1 (gene 51); assay: LTEA_HepaRG_ACOX1: Life Technologies and Expression Analysis (LTEA) Assay for Peroxisomal acyl-coenzyme A oxidase 1 (ACOX1) gene using HepaRG (AID 2283467)
Outline: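 HepaRG, 48 h chemical exposure, 8-pt half-log series from 100 uM top, 0.5% DMSO vehicle, duplicates. Readout: ACOX1 mRNA by Fluidigm qRT-PCR, housekeeping-normalized; bidirectional fit vs DMSO baseline.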

[7] = read-out: Alkaline Phosphatase, Placental (ALPP) gene, ALPP (gene 250); assay: LTEA_HepaRG_ALPP: Life Technologies and Expression Analysis (LTEA) Assay for Alkaline Phosphatase, Placental (ALPP) gene using HepaRG (AID 2283468);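 as to AC50: differentiated human HepaRG liver cells in serum-free induction medium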
Outline: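 Using human liver HepaRG cells, chemicals are tested in duplicate over 48 h at half-log concentrations topping at 100 uM; phenobarbital 1 mM serves as induction control. ALPP mRNA change by qRT-PCR, bidirectional fit against vehicle.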

[8] = read-out: Bcl-2 (BAD) gene, BAD (gene 572); assay: LTEA_HepaRG_BAD: Life Technologies and Expression Analysis (LTEA) Assay for Bcl-2 (BAD) gene using HepaRG (AID 2283469)
Outline: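 HepaRG, 48 h exposure, 8-pt half-log curve from 100 uM in 0.5% DMSO, duplicates. Readout: TaqMan qRT-PCR for BAD mRNA, housekeeping-normalised (ACTB/GAPDH/POLR2A); gain or loss fitted against DMSO baseline.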

Measured: AC50

Sequence of Broad substrate specificity ATP-binding cassette transporter ABCG2 (Homo sapiens) (Q9UNQ0 whole entry, looked up): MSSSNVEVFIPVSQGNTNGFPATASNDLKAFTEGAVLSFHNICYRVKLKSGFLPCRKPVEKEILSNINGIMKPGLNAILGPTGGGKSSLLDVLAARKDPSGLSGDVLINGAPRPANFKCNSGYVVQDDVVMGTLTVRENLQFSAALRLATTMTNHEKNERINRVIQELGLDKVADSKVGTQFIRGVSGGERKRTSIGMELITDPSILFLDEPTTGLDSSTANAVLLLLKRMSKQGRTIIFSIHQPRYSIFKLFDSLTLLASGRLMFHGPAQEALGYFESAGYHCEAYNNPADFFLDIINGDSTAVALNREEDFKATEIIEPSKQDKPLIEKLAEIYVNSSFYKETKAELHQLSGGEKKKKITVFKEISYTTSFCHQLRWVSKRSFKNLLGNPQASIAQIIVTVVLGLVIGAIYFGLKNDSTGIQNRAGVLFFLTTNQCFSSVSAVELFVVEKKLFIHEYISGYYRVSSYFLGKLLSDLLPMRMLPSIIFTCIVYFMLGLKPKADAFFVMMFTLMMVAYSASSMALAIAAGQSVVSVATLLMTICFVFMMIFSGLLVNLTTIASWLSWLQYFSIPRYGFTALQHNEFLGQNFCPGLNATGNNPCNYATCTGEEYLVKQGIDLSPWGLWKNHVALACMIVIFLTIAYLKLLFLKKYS

Oc1cc(Cl)ccc1Oc1ccc(Cl)cc1Cl
active: [3] 73.3 µM and 75.5 µM
inactive: [1] | [2] | [3] | [4] | [5] | [6] | [7] | [8]

C#CCN1C(=O)COc2cc(F)c(N3C(=O)C4=C(CCCC4)C3=O)cc21
active: [1] 9.92 µM | [3] 50 µM
not listed: [6]
inactive: all other assays above

CCCN(CCOc1c(Cl)cc(Cl)cc1Cl)C(=O)n1ccnc1
active: [1] 3.22 µM | [3] 25.5 µM | [4] 10.8 µM | [5] 12.5 µM | [7] 35.6 µM
inactive: [2] | [8]

O=C(O)COc1ccc(Cl)cc1Cl
active: [3] 31.2 µM
not listed: [6]
inactive: all other assays above

OCCOc1ccccc1
not listed: [6]
inactive: all other assays above

O=[N+]([O-])c1c(Cl)c(Cl)c(Cl)c(Cl)c1Cl
active: [2] 60.7 µM
not listed: [6]
inactive: all other assays above

CN1CSC(=S)N(C)C1
not listed: [6]
inactive: all other assays above

CCOCN(C(=O)CCl)c1c(C)cccc1CC
active: [2] 75.5 µM | [3] 82.5 µM
not listed: [6]
inactive: all other assays above

CNC(=O)/C=C(\C)OP(=O)(OC)OC
not listed: [6]
inactive: all other assays above

CC(C)(C)C(O)/C(=C\c1ccc(Cl)cc1Cl)n1cncn1 (centres undefined)
inactive: [4] | [8]
active: [1] 84.4 µM | [2] 87.1 µM | [3] 25.1 µM | [5] 88.9 µM | [7] 22 µM

CCC(C)(C)C(=O)OC1=C(c2ccc(Cl)cc2Cl)C(=O)OC12CCCCC2
active: [3] 20.7 µM
not listed: [6]
inactive: all other assays above

O=C(NC(=O)c1c(F)cccc1F)Nc1ccc(OC(F)(F)C(F)OC(F)(F)F)c(Cl)c1 (centres undefined)
active: [5] 25 µM
not listed: [6]
inactive: all other assays above

Oc1ccc(Cl)cc1Cc1ccccc1
active: [3] 93.7 µM and 67 µM and 80 µM
not listed: [6]
inactive: all other assays above

C[C@H]1[C@H](c2ccc(Cl)cc2)SC(=O)N1C(=O)NC1CCCCC1
inactive: [8]
active: [1] 32.8 µM | [2] 82.2 µM | [3] 76.5 µM | [4] 39.7 µM | [5] 79.7 µM | [7] 32.1 µM

CNC(=O)Oc1ccccc1OC(C)C
not listed: [5] | [7]
inactive: all other assays above

COP(=O)(OC)OC=C(Cl)Cl
not listed: [6]
inactive: all other assays above

Cc1[nH]c(=O)n(C(C)(C)C)c(=O)c1Cl
not listed: [6]
inactive: all other assays above

COP(=S)(OC)Oc1ccc(SC)c(C)c1
active: [4] 31.8 µM
not listed: [6]
inactive: all other assays above

CCC(C)Nc1c([N+](=O)[O-])cc(C(C)(C)C)cc1[N+](=O)[O-] (centres undefined)
active: [1] 13 µM | [4] 22 µM
not listed: [6]
inactive: all other assays above

O=S1OCC2C(CO1)C1(Cl)C(Cl)=C(Cl)C2(Cl)C1(Cl)Cl (centres undefined)
active: [3] 50 µM | [5] 87.1 µM
not listed: [6]
inactive: all other assays above

COc1nn(CSP(=S)(OC)OC)c(=O)s1
not listed: [6]
inactive: all other assays above

CC(C)N(C(=O)COc1nnc(C(F)(F)F)s1)c1ccc(F)cc1
active: [3] 50 µM
not listed: [6]
inactive: all other assays above

O=C(O)CCCOc1ccc(Cl)cc1Cl
active: [4] 11.6 µM | [5] 50.8 µM
not listed: [6]
inactive: all other assays above

CCOC1Oc2ccc(OS(C)(=O)=O)cc2C1(C)C (centres undefined)
inactive: [2] | [8]
active: [1] 35.2 µM | [3] 73 µM | [4] 28.2 µM | [5] 82.6 µM | [7] 43.6 µM
